Bioassay records (PubChem)
TDP1 cell CPT – DT40-hTDP1 cell growth loss with CPT. chicken DT40 Tdp1-/-;hTDP1 cells + 20 nM CPT, ATP luminescence, 48 h. Potency, µM (doses to about 46.2 µM), for the others: at the top dose activity change, negative = growth inhibition, actives largely listed as inhibitors. 420,000 tested, 12% active; note: potency is the fitted concentration of half-maximal effect; % is set by controls: 0 for no effect and ±100 for the full control effect; nearly all actives have a fitted effect of over 55% in size
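Chicken DT40 Tdp1-/- cells complemented with human TDP1, 400 cells/well, exposed to compounds plus 20 nM camptothecin for at least 48 h at 37 C; viability read as ATP content by CellTiter-Glo luminescence.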
TDP1 cell noCPT – qHTS for Inhibitors of human tyrosyl-DNA phosphodiesterase 1 (TDP1): qHTS in cells in absence of CPT. DT40 Tdp1-/- hTDP1 cells, no CPT, ATP luminescence, 48 h. Potency, µM (series often up to 46.2 µM), for the others: at the top dose activity change, negative = growth inhibition, usual class: inhibitors. 420,000 tested, 15% active. AID 686978, 2013; note: potency is the fitted concentration of half-maximal effect; % is set by controls: 0 for no effect and ±100 for the full control effect; nearly all actives have a fitted effect of over 55% in size
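Growth of hTDP1-complemented DT40 Tdp1-knockout cells is measured by ATP luminescence after at least 48 hr compound exposure at 37 °C, with DMSO substituting for the 20 nM CPT used in the parallel screen.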
TDP1 block – inhibitors of human tyrosyl-DNA phosphodiesterase TDP1; recombinant TDP1, AlphaScreen DNA substrate cleavage; Potency, µM (highest dose often 130 µM), without a hit: at the top dose activity change, negative = inhibition, hits mostly inhibitors; 350,000 tested, 0.28% active; note: potency is the fitted concentration of half-maximal effect; % is set by controls: 0 for no effect and ±100 for the full control effect; nearly all actives have a fitted effect of over 40% in size
Target sequence (Q9NUW8 whole entry, looked up): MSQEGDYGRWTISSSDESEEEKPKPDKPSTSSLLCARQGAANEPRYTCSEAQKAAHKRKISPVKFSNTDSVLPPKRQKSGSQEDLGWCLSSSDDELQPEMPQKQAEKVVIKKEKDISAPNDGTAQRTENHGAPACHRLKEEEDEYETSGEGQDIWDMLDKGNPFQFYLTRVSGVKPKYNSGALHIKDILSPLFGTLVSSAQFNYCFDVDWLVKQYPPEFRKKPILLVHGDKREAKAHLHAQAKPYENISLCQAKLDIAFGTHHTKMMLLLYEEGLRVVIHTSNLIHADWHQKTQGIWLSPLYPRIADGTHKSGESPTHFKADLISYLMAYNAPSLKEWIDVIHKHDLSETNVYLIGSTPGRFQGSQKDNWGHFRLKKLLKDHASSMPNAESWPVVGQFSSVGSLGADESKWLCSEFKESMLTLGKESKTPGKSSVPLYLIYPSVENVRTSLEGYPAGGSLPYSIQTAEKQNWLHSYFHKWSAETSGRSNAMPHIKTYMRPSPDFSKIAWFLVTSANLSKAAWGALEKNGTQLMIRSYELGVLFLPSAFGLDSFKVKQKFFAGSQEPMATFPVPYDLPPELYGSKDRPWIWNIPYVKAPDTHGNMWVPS
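Tdp1 1 nM final; 15 min RT w/ cpd; substrate 15 nM, 5 min; beads 10 ug/ml, 10 min; AlphaScreen read. Neg ctrl: no enzyme.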
HepG2 tox – HepG2 cytotoxicity, counter-screen for TGF-b inhibitors | HepG2 CAGA-GFP viability, ATP luminescence, 18 h | AID 588856 | 410,000 tested, 0.76% active | Potency, µM (doses to about 46.1 µM), without a hit: at the highest dose activity change, negative = cytotoxicity, most hits filed as cytotoxic; note: potency is the fitted concentration of half-maximal effect
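CellTiter-Glo luminescence gave cytotoxicity after 18 hours at 37 degrees C. The cells were HepG2 CAGA-GFP in 1% FBS DMEM, stimulated with 500 pg/mL TGF-beta after compound addition. %Activity was normalised to no-cell wells (complete cell-killing) and DMSO (no toxicity), and curves were fitted and classified.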
IL-1B inflam inh – inhibitors of inflammasome signaling (IL-1 beta secretion). activity change, % at 57.5 µM. 360,000 tested, 4.7% active. THP-1 LPS/ATP IL-1B secretion, AlphaLISA, 16 h; stronger effect = lower value. AID 743279; in the data active = activity change below about -50%; inconclusive = mostly about -30% to -49%; note: % is set by controls: 0 for no effect and ±100 for the full control effect
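Secreted IL-1B measured by AlphaLISA bead assay after 16 h compound exposure of THP-1 cells; compounds (final up to 57.5 uM) added 1 h before LPS (250 ng/mL) and ATP (1.25 mM) stimulation; lower signal means less secretion.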
TGFb inhibitor – TGF-b pathway inhibition; HepG2 CAGA-GFP TGF-b/SMAD3 reporter, GFP fluorescence, 18 h; TGF-beta stimulated, 500 pg/mL final; Potency, µM (highest dose often 46.1 µM), for inactives: at the highest dose activity, negative = inhibition, hits mostly inhibitors; 410,000 tested, 1.2% active; AID 588855; note: potency is the fitted concentration of half-maximal effect; % is set by controls: 0 for no effect and ±100 for the full control effect; nearly all actives have a fitted effect of over 65% in size
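Smad-responsive CAGA-GFP expression was quantified in HEPG2 cells exposed to compounds and 500 pg/mL final TGF-beta for 18 h at 37 degrees C; unstimulated wells defined full inhibition.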
* marks the source's active call; other numbers are inactive results; u = inconclusive; x = no result shown; [ ] = remark or other dose. In the library only some 19% were active in any assay of this set; here they are far more common. Unless noted, calls come from the whole dose curve; as a rule, active = well fitted curve in the direction sought with a large enough effect; inconclusive = small, poorly fitted or top-dose-only effect, or another doubt; inactive = no such curve, though single readings can be large; an effect the other way counts as inactive or inconclusive.

SMILES | TDP1 cell CPT | TDP1 cell noCPT | TDP1 block | HepG2 tox | IL-1B inflam inh | TGFb inhibitor
C/C(=N\NC(=O)c1ccc(Cl)cc1)c1ccc(Br)s1 | 11.6µM* | 10.3µM* | 3.4% | -23.1% | -27.8 | -7.7%
COC(=O)COc1ccccc1/C=C1/NC(=O)NC1=O | 9.0% | -11.3% | 0.6% | -1.7% | -71.0* | -6.1%
Cc1ccc(NS(=O)(=O)c2ccc(-n3cccn3)cc2)c(C)c1 | 18.4µM* | u | 2.5% | -17.3% | 1.4 | -16.2%
Nc1nc(SCc2ccccc2)c2ncn(Cc3ccccc3)c2n1 | u | u | x | -34.4% | -63.8* | -15.2%
CC(OC(=O)CCN1C(=O)C2CC=CCC2C1=O)C(=O)Nc1ccc(F)cc1 (stereo not drawn) | 0.8% | -19.1% | x | -6.9% | 8.3 | -4.4%
C[C@@H]1CN([C@H](C)CO)C(=O)c2c(c3ccccc3n2C)-c2ccccc2CO[C@@H]1CN(C)C(=O)Nc1ccccc1C(F)(F)F | -1.5% | 0.0% | x | 5.1% | 10.6 | 4.2%
COC(=O)c1ccc2c(c1)NC(=O)C(N1CCOCC1)S2 (stereo not drawn) | -14.8% | -16.6% | 4.7% | 1.7% | -13.2 | 5.7%
C#C[C@]1(OC(C)=O)CC[C@H]2[C@@H]3CCC4=CC(=O)CC[C@@H]4[C@H]3CC[C@@]21C | 8.41µM* | 11.9µM* | 11.2% | x | x | x
Cc1ccc2oc(=O)n(Cc3ccccc3Cl)c2c1 | 0.9% | -12.9% | -10.1% | -5.9% | x | 15.6%
Cc1ccc(C(=O)NNC(=O)C2CCN(C(=O)OC(C)(C)C)CC2)cc1 | -3.1% | 21.4% | 6.1% | 1.0% | 7.8 | -1.4%
COc1ccc(NS(=O)(=O)c2cc3[nH]c(=O)c(=O)[nH]c3cc2C)cc1Cl | 2.4% | -13.0% | 1.2% | 4.5% | x | -5.0%
Brc1ccc(C2Nc3cccc4cccc(c34)N2)o1 | 20.6µM* | 18.4µM* | u | -11.8% | -77.3* | 2.8%
COc1ccc(C(c2c(NC(=O)c3ccccc3)sc(C)c2C)N2CCN(CCO)CC2)cc1 (stereo not drawn) | -6.2% | -1.2% | 1.8% | -11.3% | 3.5 | -0.4%
CC(C)Cc1nc2oc3c(NCC(C)O)ncnc3c2c2c1CCCC2 (stereo not drawn) | u | 14.6µM* | x | 2.3% | 0.0 | -8.8%
CCOC(=O)Cc1csc(NC(=O)c2c(C)noc2C)n1 | -0.1% | 0.2% | x | -5.1% | 64.5 | -11.2%
COc1cccc(CN2CC(C(=O)NCCc3nccs3)CCC2=O)c1 (stereo not drawn) | -7.1% | 0.5% | x | 0.8% | -0.4 | -0.8%
CS(=O)(=O)c1ccccc1C(=O)Nc1ccc(S(=O)(=O)N2CCCC2)cc1 | u | -16.1% | -0.5% | 2.0% | 19.4 | -1.5%
CC(C)(C)C(=O)OCC(=O)[C@H]1CC[C@H]2[C@@H]3CCC4=CC(=O)CC[C@]4(C)[C@H]3CC[C@]12C | 5.7% | 1.2% | x | x | x | x
O=C(N/N=C/c1ccccc1OC(=O)c1ccc2c(c1)OCO2)c1ccccc1 | 4.11µM* | 4.11µM* | 1.9% | -38.0% | 0.0 | u
COc1ccccc1C(=O)NNC(=O)C1CC=CCC1 (stereo not drawn) | -16.3% | 1.8% | 35.5µM* | -14.4% | 14.5 | 14.4%
COC(=O)C1=CN(c2cccc(C(F)(F)F)c2)C=C(C(=O)OC)C1c1ccc(O)c(OC)c1 | u | u | x | -6.8% | -50.9* | u
COc1ccc(-c2cc(C)no2)cc1S(=O)(=O)NCc1ccco1 | u | u | -7.9% | -13.0% | x | -23.6%
